The full ranking holds about 25,000 sequences; the median of “ln(normalized median fluorescence intensity)” is about 9.7, and the highest 2% start at about 11. The entries come from a sample that favours the highest values as a whole.
These sequences were tested on PfAP2-HC AP2 domain (GST-tagged) (assay: gcPBM binding intensity (ln(normalized median fluorescence intensity)); higher = stronger DNA binding).
Summary of the method: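 In this array assay, P. falciparum DNA-binding domains with a GST tag, expressed in E. coli, were applied for 1 h to primer-extended double-stranded 36-bp intergenic genomic probes and negative controls on an Agilent 4 × 180k array. Bound protein was visualised with Alexa488 anti-GST antibody at 488 nm. Binding intensity is the highest Masliner-normalised natural-log median intensity across replicate spots of either probe orientation.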

| Sequence | gcPBM binding intensity (ln) |
| --- | --- |
| TTACGAATAAAACAGTGTACATTGAATTTCTATGAG [XGTACX_site4771] | 9.51 |
| TACGGTTGTTTATTTTGTACGTAAAAAATATATTAT [XGTACX_site8393] | 9.7 |
| AATAAATATAAATACACACCCATATATATATATATA [CACACA_site5436] | 9.67 |
| CACAACATATATATATATATATATATATATATGTGT [CACACA_negctrl_site28] | 9.39 |
| ATTTTATTTTTTAAAGGTACAGTTACAGCTTATATA [XGTACX_site7513] | 9.51 |
| AGTATACGCAAACACACACACACAAAAAAAAAAAAA [CACACA_site426] | 11.2 |
| TTTTATTTCAATCCACAAGGGATAAAATAAAGTTTT [CACACA_negctrl_site699] | 9.3 |
| TAAATTATAAATTGCACACATATTTTTATATTTATA [CACACA_site2976] | 9.77 |
| AAAAAAAAAAAACACACACACACACTAATATATAAA [CACACA_site8302] | 10.9 |
| GAAGTATTATTAAAGCTGCACTTTTCTAAAATAAAC [GTGCAC_site9429] | 9.5 |
| ATTAATAAATAAATGACACACACACCCACAAAAAAA [CACACA_site8839] | 11.3 |
| AAATATATTTTTTTTTGTACTCAAAAAGAAAAAAAA [XGTACX_site8540] | 9.05 |
| GAAAAATTAAAACCTACACACACATTTAAAAAAAAA [CACACA_site9005] | 11 |
| AGAGATATAAGAAAAGCACACACACCCAAAAAAAAA [CACACA_site8917] | 10.5 |
| TATATAAATAGACACACACACATATAAATATAAATA [CACACA_site6503] | 10.4 |
| TTTATTTATTAAGAATGTACATGTATTTGTTAAATA [XGTACX_site4465] | 9.4 |
| GCTTTTGTCATGTGCACACACGTATATATTATATAT [CACACA_site6146] | 10.9 |
| AATATAAATAAAAACACACACACACCCATATATATA [CACACA_site2267] | 11.3 |
| AGTAAAAGAAAGCACACACACATGTATATAGGTATG [CACACA_site7759] | 10.9 |
| AGCTGAAAAAAAAGCTTGCACACGTATTTGCTTTAT [CACACA_site1512] | 9.81 |
| CGCACTAAAAAACACACACACACACCCATATATATA [CACACA_site4152] | 11 |
| TCATTTTACAGATGTGCATGTGAATCAATCTATTTA [TGCATGCA_site787] | 9.56 |
| TATATAAATAAACACACACACACCTTATAATTATTA [CACACA_site9345] | 10.5 |
| TCTCATAGTAAACACACACACACACCCACATATATA [CACACA_site5034] | 10.6 |

| Sequence | gcPBM binding intensity (ln) |
| --- | --- |
| ACTTGACACGGACACACACACATATATAAAAAAAAA [CACACA_site4576] | 10.5 |
| ATTCCACTGTTTTAGTGTACTGGTCGTTTTTTTTTT [XGTACX_site1738] | 9.89 |
| ATAAACAATTAACAAACATGCAAATTTTAAATGTGT [TGCATGCA_site919] | 9.68 |
| AAAAAAAAAAGACACACACACACATACACATACATA [CACACA_site7362] | 11.1 |
| TAAAGAATATTATAAACACACACTTTATAAAGAATT [CACACA_site114] | 9.91 |
| TAAACATACATATACACACACACACCCACACCCACA [CACACA_site492] | 11.6 |
| TATATATTTTTATGTGTGCACTGTTTCATAAAAGAA | 9.61 |
| TACAGACAGAAACACACACACACGCATAAAAAAAAA [CACACA_site1514] | 10.5 |
| GAATATAAACATATTACACACATCTATCTGTACATT [CACACA_site5114] | 9.97 |
| ATTATGCACGGACACACACACACACCCCTAAAAAAT [CACACA_site5426] | 11.4 |
| TATATATAGAAACACACACACATATATATATATATT [CACACA_site4115] | 10.5 |
| GAAATAAATATATATGCATGTACTTTAATATTATTA [TGCATGCA_site904] | 9.66 |
| AAAAGAAAATAAGAAACACACAAAAATATATAAAAA [CACACA_site3697] | 9.99 |
| ATATCTTATATTATCACACACACACCCACAAAACAG [CACACA_site1464] | 11.5 |
| TTTTCTAAAGTAAGTTAAGATATGCAAAAAAAAGAA [GTGCAC_negctrl_site242] | 9.62 |
| TATATTATTTATTAGACACACATTATTAATATATTT [CACACA_site1078] | 9.79 |
| CACAGATAAATTAACACACACACACCCATATATATA [CACACA_site3960] | 10.5 |
| GTGTACAGACACAAAATATATACATATATATATATA [CACACA_negctrl_site1796] | 9.51 |
| CATATATGTGATAACACGCACACAAATGTATAGAAT [CACACA_site2594] | 10.4 |
| TATTTCATCTTTTAAGAAGGTACCCATATGTCATAT [GTGCAC_negctrl_site403] | 9.57 |
| ATCTTGAAGATTATTTGTACACAAAAGTTAAAATAT [XGTACX_site242] | 9.47 |
| AAAATATATTAAGGCACACACATACAGATATATATA [CACACA_site5951] | 11.1 |
| GTATTCAAAAGTGAAACATGCAATAATATATATATA [TGCATGCA_site617] | 9.63 |
| TACGTAAAAATAATACGTACATATATTTATAGAAAA [XGTACX_site4959] | 9.71 |

| Sequence | gcPBM binding intensity (ln) |
| --- | --- |
| TTATGTAAAAAAAAAAAAAAAAAAAAAAAAAAAAAA [CACACA_negctrl_site984] | 9.05 |
| CGTGGGAGCGGACACACACACACACCCATATATATA [CACACA_site4340] | 10.4 |
| ATTAAATAAAAAAACACACACATATATACCTATATA [CACACA_site5837] | 11 |
| TAATATCATTTATGGGGTACCTCCTATTCTTATTTA [XGTACX_site1839] | 9.64 |
| AAAAAAAGAAAAAAAACACACACAAATATAAATAAA [CACACA_site8309] | 10.9 |
| TTTTGAATATGGATCTTATATATATTAAATAAATAA [CACACA_negctrl_site344] | 9.09 |
| AAATACCTTATATATACACACTATGTTTTTCTTTTT [CACACA_site4792] | 9.97 |
| AGAGCATAATAAAACACACACATACATACCTATATA [CACACA_site6566] | 10.9 |
| ATTAATATATTTACCACACACCCATTTCGATTTTAT [CACACA_site3605] | 10.3 |
| TATATGTTATATTTAACACACATATAAGGTACATAT [CACACA_site612] | 9.83 |
| AATATAAAAATGCACACACACAAAAAAAAAAAAAAA [CACACA_site6546] | 10.9 |
| ATTCTATATGTTACATAAACCTATATTTTTTTTTTT [CACACA_negctrl_site860] | 9.58 |
| CAAAATAAAAATAACACACACATTTATTTATATACA [CACACA_site6679] | 10.1 |
| AATGGAAAAATAGGCACACACACATAAATACAGATA [CACACA_site4844] | 11.2 |
| AACAAAAAAACAAACACACACACACGCATATTTATA [CACACA_site7680] | 11.2 |
| ATACCTATTTGATGAGTGCATTATCCAATATATGTA | 9.59 |
| AAATAAAATACATATAAACACACATATAAACCAACA [CACACA_site8789] | 10.2 |
| CAAAAAAAATAAAACACACACACAAAAAAATAAAAA [CACACA_site466] | 10.7 |
| CATATACACCAACACACACACACACCCACAAAAAAA [CACACA_site496] | 11.3 |
| AAACAAAAAATTTAAAGTACAAAAATTATGATTGTT [XGTACX_site465] | 9.62 |
| CATACATACAAACACACACACACACCGATATATATA [CACACA_site8952] | 10.7 |
| AATGATCAGATATACACACACACAAAAAAAAAAAAA [CACACA_site7806] | 10.4 |
| ACGATGAATATGTAAAGTACGCAAATGTAACAATAT [XGTACX_site728] | 9.91 |
| ATAAATACTAGGCACACACACATATATATATATATA [CACACA_site2080] | 10.4 |

| Sequence | gcPBM binding intensity (ln) |
| --- | --- |
| GATAAATTAAGACACACACACATATATTTATTTATA [CACACA_site7789] | 11.2 |
| ATGCTTTTGTCATGTGCACACACGTATATATTATAT [CACACA_site4163] | 10.3 |
| AATGGAAAATTATTAACACACACATATAAATATATA [CACACA_site7899] | 10.1 |
| CAGCTCTTAAGAATTACACACATATACACATATATA [CACACA_site7524] | 9.95 |
| TGTTTCTAAGAATTTACACACAAAATATTTCTACAT [CACACA_site7846] | 9.9 |
| AAAAGAAAAAGAAAAACACACATAAATATAAATATA [CACACA_site1879] | 10.2 |
| TAAAATATAAGACACACACACATATATTTATATATC [CACACA_site6248] | 10.5 |
| ATTTTATGATATATTTGTACTTAACATTTGGATATA [XGTACX_site5888] | 9.6 |
| GGAAAAACCATTCGCACACACACATAATATATAATA [CACACA_site1424] | 10.2 |
| AAAAAAAAAAAAAAAACACACACATATATATATATA [CACACA_site8571] | 9.9 |
| GTGGTTATATATTAAGTGCATATTATAATTTTAAAC | 9.52 |
| ATATTAAACAGACACACACACATATATTTATTTATA [CACACA_site7564] | 10.4 |
| AATAAATATAAAAATGCACACACACTAATAAAAAAA [CACACA_site8201] | 11.4 |
| GATATGGAATATATGTGTACATATATATATATTATA [XGTACX_site1724] | 9.77 |
| TTAACAAAGAAACACACACACACACCCAAAAAAAAA [CACACA_site516] | 10.6 |
| ATAAATATAACATATTGTACCCTTAAAAAGGAACAA [XGTACX_site352] | 9.5 |
| CAAGAAAAGAAACACACACACATATATATATATATA [CACACA_site3881] | 11.2 |
| AATATAAACACAAACACACACATATATATATATATA [CACACA_site4307] | 10.1 |
| ATTAGTGACATTATTACACACAAAAGAAAACAGAAA [CACACA_site3984] | 9.99 |
| AATAGTCGGGTGCATACACACCTTAAATATAATATA [CACACA_site8271] | 9.57 |
| CATATATAACAATTCTCACACATAAAAAAAAAAAAT [CACACA_site4564] | 9.76 |
| TTGGATTTTCCATAATGTACACATAAAAGTGTTACA [XGTACX_site4544] | 9.4 |
| CATATAAAAGGACACACACACACATATATATATATA [CACACA_site4674] | 11.6 |

— the supplement of paper PMC11417369
